# Measured values published in the supplement of paper PMC9694430.
# Tested on: LOC_OS01G01410-cb001
# Assay: thermal shift delta Tm vs DMSO control; higher = stronger stabilization (binding)
# Conditions: 12.5 µM; protein concentration 2 µM
# Outline: (§1)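 Heating from 25°C to 95°C at 0.05°C/s, fluorescence was recorded for 19.5 μl wells of 2 μM E. coli-expressed, purified rice kinase domain in 100 mM potassium phosphate pH 7.5, 150 mM NaCl, 10% glycerol and 5 × SYPRO Orange with compound in DMSO. Boltzmann fits gave melting temperatures for this differential scanning fluorimetry assay. The shift reported is the mean of three replicates against the DMSO-only protein.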
# 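Further: purified Escherichia coli-expressed rice kinase domain construct.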
row,SMILES,thermal shift delta Tm [°C]
1,COc1cc2ncnc(Nc3ccc(Cl)cc3F)c2cc1OC,0.69
2,"Cc1cc(Nc2ncnc3ccc(NC4=NC(C)(C)CO4)cc23)ccc1Oc1ccn2ncnc2c1 [Irbinitinib (ARRY-380, ONT-380)]",0.46
3,CC1(C)CNc2cc(NC(=O)c3cccnc3NCc3ccncc3)ccc21 [Motesanib Diphosphate (AMG-706)],1.13
4,COC(=O)Nc1ccc(-c2nc(N3CCOCC3)c3cnn(C4CCN(C(=O)OC)CC4)c3n2)cc1,0.48
5,COc1cc(C(=O)N2CCC(N3CCN(C)CC3)CC2)ccc1Nc1ncc2c(n1)N(C)c1ccccc1C(=O)N2C,0.19
6,C=C(C)[C@@H]1CC[C@]2(C)CC[C@]3(C)[C@H](CC[C@@H]4[C@@]5(C)CC[C@H](O)C(C)(C)[C@@H]5CC[C@]43C)[C@@H]12 [Lupeol],0.2
7,Oc1cccc(-c2nc(N3CCOCC3)c3oc4ncccc4c3n2)c1,0.96
8,CCn1c(N)c(C(=O)NC)c(=O)c2ccc(C#CC(C)(O)COC)nc21 (stereo not given),0.45
9,CCOc1cc(C(=O)N2CCC(N3CCN(C)CC3)CC2)ccc1Nc1ncc2c(n1)N(C1CCCC1)c1ccccc1C(=O)N2C,0.26
10,Cc1ccc(NC(=O)c2cccc(C(C)(C)C#N)c2)cc1Nc1ccc2ncn(C)c(=O)c2c1,0.91
11,Nc1ccc(-c2ccc3ncc4ccc(=O)n(-c5cccc(C(F)(F)F)c5)c4c3c2)cn1 [Torin 2],1.14
12,CCN(CC)CCCC(C)Nc1ccnc2cc(Cl)ccc12 (stereo not given) [Chloroquine Phosphate],0.08
13,C[C@@H](N)[C@H]1CC[C@H](C(=O)Nc2ccncc2)CC1,1.02
14,COc1cc(N2CCC(N(C)C)CC2)ccc1Nc1ncc(Cl)c(Nc2ccccc2P(C)(C)=O)n1,0.42
15,"CCCS(=O)(=O)Nc1ccc(F)c(C(=O)c2c[nH]c3ncc(-c4ccc(Cl)cc4)cc23)c1F [Vemurafenib (PLX4032, RG7204)]",3.81
16,CO[C@H]1C[C@@H]2CC[C@@H](C)[C@@](O)(O2)C(=O)C(=O)N2CCCC[C@H]2C(=O)O[C@H]([C@H](C)C[C@@H]2CC[C@@H](OCCO)[C@H](OC)C2)CC(=O)[C@H](C)/C=C(\C)[C@@H](O)[C@@H](OC)C(=O)[C@H](C)C[C@H](C)/C=C/C=C/C=C/1C [Everolimus (RAD001)],1.13
17,COc1ccc(S(=O)(=O)N(CCO)c2ccccc2CN(C)C/C=C/c2ccc(Cl)cc2)cc1 [KN-93 Phosphate],0.65
18,CN(C[C@@H]1COCCO1)S(=O)(=O)Nc1ccc2ccc3ncc(-c4cnn(C)c4)cc3c(=O)c2c1,2.9
19,COc1ccc(CCNCc2ccc(OCc3ccc(Cl)nc3)c(OC)c2)cc1OC,0.02
20,Clc1ccc(C2(c3ccc(-c4cn[nH]c4)cc3)CCNCC2)cc1,0.09
21,CN(C)Cc1cccc(N/C(=C2\C(=O)Nc3cc(C(N)=O)ccc32)c2ccccc2)c1,-0.11
22,"CC[C@H](CO)Nc1nc(NCc2ccccc2)c2ncn(C(C)C)c2n1 [Roscovitine (Seliciclib,CYC202)]",1.5
23,Cc1cc(Nc2cc(N3CCN(C)CC3)nc(/C=C/c3ccccc3)n2)n[nH]1,2.2

# Tested on: LOC_OS01G02750-cb003
# Assay: as above
# Conditions: 12.5 µM; protein concentration 2 µM
# Outline: as §1
row,SMILES,thermal shift delta Tm [°C]
1,CCOc1cc2ncc(C#N)c(Nc3ccc(OCc4ccccn4)c(Cl)c3)c2cc1NC(=O)/C=C/CN(C)C [Neratinib (HKI-272)],1.42
2,COc1cc2nccc(Oc3ccc(NC(=O)Nc4cc(C)on4)c(Cl)c3)c2cc1OC [Tivozanib (AV-951)],1.12
3,O=C1NC(=O)C(c2ccccc2[N+](=O)[O-])=C1Nc1ccc(O)c(Cl)c1,-1.98
4,Cc1c(C(=O)N2CCOc3ccc(-c4ccc(N)nc4)cc3C2)ccc(S(C)(=O)=O)c1F,0.8
5,Cn1nccc1Nc1nccc(-c2ccn([C@H](CO)c3ccc(Cl)c(F)c3)c(=O)c2)n1,1.21
6,COc1cc2c(N3CCN(C(=O)Nc4ccc(OC(C)C)cc4)CC3)ncnc2cc1OCCCN1CCCCC1 [Tandutinib (MLN518)],1.12
7,C[C@@H]1COCCN1c1cc(=O)n2c(n1)N(Cc1cncc(Cl)c1)[C@H](C(F)(F)F)CC2,1.55
8,COc1ccc(F)c(F)c1C(=O)c1cnc(NC2CCN(S(C)(=O)=O)CC2)nc1N,-0.36
9,O=C(NCc1ccccc1)c1csc(Nc2ccncn2)n1 [Thiazovivin],1.66
10,CCN(CC)CCCCNc1ncc2cc(-c3cc(OC)cc(OC)c3)c(NC(=O)NC(C)(C)C)nc2n1,1.32
11,O=c1cc(N2CCOCC2)oc2c(-c3ccc4c(c3)OCCO4)csc12,2.36
12,Nc1ccc(C(=O)Nc2cccc(-c3nc(N4CCOCC4)c4oc5ncccc5c4n3)c2)cn1,1.58
13,O=C(NC[C@H](O)CO)c1ccncc1Nc1ccc(I)cc1F,0.07
14,CCOc1cc2ncc(C#N)c(Nc3ccc(F)c(Cl)c3)c2cc1NC(=O)/C=C/CN(C)C [Pelitinib (EKB-569)],0.32
15,COc1cc2ncnc(Nc3ccc(Cl)cc3F)c2cc1OC,0.81
16,"Cc1cc(Nc2ncnc3ccc(NC4=NC(C)(C)CO4)cc23)ccc1Oc1ccn2ncnc2c1 [Irbinitinib (ARRY-380, ONT-380)]",-5.11
17,CC1(C)CNc2cc(NC(=O)c3cccnc3NCc3ccncc3)ccc21 [Motesanib Diphosphate (AMG-706)],0.81
18,COC(=O)Nc1ccc(-c2nc(N3CCOCC3)c3cnn(C4CCN(C(=O)OC)CC4)c3n2)cc1,0.7
19,COc1cc(C(=O)N2CCC(N3CCN(C)CC3)CC2)ccc1Nc1ncc2c(n1)N(C)c1ccccc1C(=O)N2C,0.47

row,SMILES,thermal shift delta Tm [°C]
1,C=C(C)[C@@H]1CC[C@]2(C)CC[C@]3(C)[C@H](CC[C@@H]4[C@@]5(C)CC[C@H](O)C(C)(C)[C@@H]5CC[C@]43C)[C@@H]12 [Lupeol],0.62
2,Oc1cccc(-c2nc(N3CCOCC3)c3oc4ncccc4c3n2)c1,0.09
3,CCn1c(N)c(C(=O)NC)c(=O)c2ccc(C#CC(C)(O)COC)nc21 (stereo not given),0.44
4,CCOc1cc(C(=O)N2CCC(N3CCN(C)CC3)CC2)ccc1Nc1ncc2c(n1)N(C1CCCC1)c1ccccc1C(=O)N2C,0.37
5,Cc1ccc(NC(=O)c2cccc(C(C)(C)C#N)c2)cc1Nc1ccc2ncn(C)c(=O)c2c1,0.97
6,Nc1ccc(-c2ccc3ncc4ccc(=O)n(-c5cccc(C(F)(F)F)c5)c4c3c2)cn1 [Torin 2],1.23
7,CCN(CC)CCCC(C)Nc1ccnc2cc(Cl)ccc12 (stereo not given) [Chloroquine Phosphate],1.04
8,C[C@@H](N)[C@H]1CC[C@H](C(=O)Nc2ccncc2)CC1,0.15
9,COc1cc(N2CCC(N(C)C)CC2)ccc1Nc1ncc(Cl)c(Nc2ccccc2P(C)(C)=O)n1,-0.8
10,"CCCS(=O)(=O)Nc1ccc(F)c(C(=O)c2c[nH]c3ncc(-c4ccc(Cl)cc4)cc23)c1F [Vemurafenib (PLX4032, RG7204)]",7.84
11,CO[C@H]1C[C@@H]2CC[C@@H](C)[C@@](O)(O2)C(=O)C(=O)N2CCCC[C@H]2C(=O)O[C@H]([C@H](C)C[C@@H]2CC[C@@H](OCCO)[C@H](OC)C2)CC(=O)[C@H](C)/C=C(\C)[C@@H](O)[C@@H](OC)C(=O)[C@H](C)C[C@H](C)/C=C/C=C/C=C/1C [Everolimus (RAD001)],-1.72
12,COc1ccc(S(=O)(=O)N(CCO)c2ccccc2CN(C)C/C=C/c2ccc(Cl)cc2)cc1 [KN-93 Phosphate],0.92
13,CN(C[C@@H]1COCCO1)S(=O)(=O)Nc1ccc2ccc3ncc(-c4cnn(C)c4)cc3c(=O)c2c1,3.39
14,COc1ccc(CCNCc2ccc(OCc3ccc(Cl)nc3)c(OC)c2)cc1OC,0.3
15,Clc1ccc(C2(c3ccc(-c4cn[nH]c4)cc3)CCNCC2)cc1,0.73
16,CN(C)Cc1cccc(N/C(=C2\C(=O)Nc3cc(C(N)=O)ccc32)c2ccccc2)c1,0.69
17,"CC[C@H](CO)Nc1nc(NCc2ccccc2)c2ncn(C(C)C)c2n1 [Roscovitine (Seliciclib,CYC202)]",0
18,Cc1cc(Nc2cc(N3CCN(C)CC3)nc(/C=C/c3ccccc3)n2)n[nH]1,1.8
